High-throughput results: PubChem BioAssay, National Center for Advancing Translational Sciences (NCATS)
Rows were chosen to be rich in hits. Some 0.41% of all compounds tested hit in one or more screens of this group.
N370S GC: inhibitors or activators of N370S glucocerebrosidase for Gaucher disease; P04062; N370S GC spleen homogenate, 4MU-glucoside fluorescence; Potency, µM (titrated, usually from 59.4 µM), inactives show at the highest dose activity change, negative = inhibition, actives largely listed as inhibitors; actives 0.092% (n = 330,000); AID 2101;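 note: potency is the fitted concentration of half-maximal effect; 0% = full enzyme activity and -100% = no enzyme basal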
GLA inh pH 4.5: alpha-galactosidase A (human) inhibition, pH 4.5; AID 1467; activity change, negative = inhibition, % at 105 µM; purified enzyme, 4-MU-alpha-Gal fluorescence, pH 4.5; P06280; 230,000 tested, under 10 active;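 note: 0% = full activity with enzyme and -100% = basal without enzyme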
Target sequence (P06280 whole entry, looked up): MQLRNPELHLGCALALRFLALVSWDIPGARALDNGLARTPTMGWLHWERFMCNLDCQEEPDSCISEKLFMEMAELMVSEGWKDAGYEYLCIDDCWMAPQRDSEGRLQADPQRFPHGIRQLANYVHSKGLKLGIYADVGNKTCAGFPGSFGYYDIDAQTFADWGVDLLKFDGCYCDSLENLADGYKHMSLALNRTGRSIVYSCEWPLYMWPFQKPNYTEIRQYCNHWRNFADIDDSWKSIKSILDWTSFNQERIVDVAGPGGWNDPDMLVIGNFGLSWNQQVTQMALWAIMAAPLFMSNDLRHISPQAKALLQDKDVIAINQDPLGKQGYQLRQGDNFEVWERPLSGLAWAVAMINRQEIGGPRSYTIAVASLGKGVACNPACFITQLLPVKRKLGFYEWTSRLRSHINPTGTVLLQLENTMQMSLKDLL
GLA spleen mod: inhibits or activates alpha-galactosidase in human spleen homogenate | P06280 | human spleen homogenate, 4MU-alpha-Gal fluorescence, 40 min | Potency, µM (top dose mostly 80 µM), for inactives: at the top dose activity change, negative = inhibition, usual class: inhibitors | actives 0.008% (n = 240,000) | AID 2107;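 note: potency is the fitted concentration of half-maximal effect; 0% = enzyme with vehicle and -100% = no enzyme basal signal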
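Inhibition or activation of alpha-galactosidase in human spleen homogenate is scored by 4-MU fluorescence after 40 min at 37C, pH 5.0, with 1 mM substrate. AC50s come from concentration-response fitted to the Hill equation.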
GAA glycogen mod: inhibitors or activators of human alpha-glucosidase glycogen cleavage; P10253; recombinant GAA, glycogen substrate, Amplex Red glucose oxidase fluorescence; Potency, µM (titrated, usually from 76.4 µM), for inactives: top-dose activity change, negative = inhibition, actives largely listed as inhibitors; actives 0.38% (n = 300,000);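 note: potency is the fitted concentration of half-maximal effect; 0% = full enzyme reaction and -100% = no-enzyme basal signal; the screen sought inhibitors and activators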
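Recombinant enzyme (4 nM final) with compounds titrated up to 77 uM and bovine liver glycogen (30 ug) in citrate pH 5.0, 0.01% Tween-20, 37 C 40 min. Released glucose detected by Amplex Red/glucose oxidase (Ex 573/Em 610); AC50 from Hill fits.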
GAA inh: alpha-glucosidase (human) inhibition | actives 0.005% (n = 200,000) | purified human GAA, 4-MU-alpha-glucoside fluorescence | Potency, µM (titrated, usually from 76.9 µM), without a hit: top-dose activity change, negative = inhibition, actives largely listed as inhibitors | P10253 | AID 1466;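 note: potency is the fitted concentration of half-maximal effect; plate controls were uninhibited enzyme wells for no effect and no-enzyme background for full effect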
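Activity normalized between no-enzyme (basal) and enzyme-only wells. Conditions: 4 nM human enzyme, 400 uM fluorogenic substrate, citrate/phosphate pH 5.0 with Tween-20, 20 min room temperature, compounds up to 77 uM.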
GAA spleen mod: inhibitors or activators of human alpha-glucosidase in spleen homogenate. actives 0.006% (n = 240,000). human spleen homogenate, 4-MU-alpha-glucoside fluorescence. Potency, µM (highest dose often 79.9 µM), without a hit: at the highest dose activity change, negative = inhibition, hits mostly inhibitors. P10253;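 note: potency is the fitted concentration of half-maximal effect; 0% = enzyme with vehicle and -100% = no enzyme basal signal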
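Human spleen homogenate (1 ug) incubated with compounds and 1 mM 4-methylumbelliferyl-alpha-D-glucopyranoside in pH 5.0 citrate/phosphate buffer, 37 C, 40 min. Stopped at pH 10; 4-MU fluorescence (Ex 365/Em 440 nm); AC50 by Hill fit.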
Numbers without * were called inactive; ? = inconclusive; . = no result shown; [ ] = another dose, or the depositor's remark. Calls come from the whole dose curve; as a rule, active = well fitted curve in the direction sought with a large enough effect; inconclusive = small, poorly fitted or top-dose-only effect, or another doubt; inactive = no such curve, though single readings can be large; an effect the other way counts as inactive or inconclusive.

SMILES	N370S GC	GLA inh pH 4.5	GLA spleen mod	GAA glycogen mod	GAA inh	GAA spleen mod
O=S1(=O)CC(O)C(NCc2ccco2)C1 (configuration not stated)	5%	0	3%	8%	1%	11%
CCn1cnc2cc(NCc3cccc(OC)c3O)ccc21	17%	1	-8%	16µM*	1%	-5%
CCc1ccc(NC(=O)Cn2c(=O)n(CCCCC(=O)NCCc3ccccc3)c(=O)c3ccccc32)cc1	.	.	.	15%[76.3 µM]	.	.
Clc1ccc(-c2nc3ccccn3c2CN2CCOCC2)cc1	-11%	-11	-9%	0%	?	-8%
COc1ccc(-c2cc(=O)c(C(=O)c3ccc(C)cc3)n[nH]2)cc1	27%	11	40µM*	6%	11%	?
O=C(NCCN1CCOCC1)C1(C(F)(F)F)C/C(=C/CCO)CCCO1 (configuration not stated)	-8%	.	8%	.	.	11%
Cc1ccccc1-c1nccc(NCc2cccs2)n1	4.5µM*	.	-5%	.	.	4%
NC(=S)NCCCC(N)C(=O)O (configuration not stated)	2%	-1	-1%	.	.	2%
Clc1ccc2nc(-c3ccccc3)c(CN3CCOCC3)n2c1	18µM*	1	-2%	7%	5%	5%
CC(=O)Nc1ccc(N(C(=O)Cn2nnc3ccccc32)C(C(=O)NCc2ccccc2)c2ccc(C)cc2)cc1 (configuration not stated)	.	.	.	7%[76.3 µM]	.	.
CCOC(=O)c1[nH]c2ccc(OC)cc2c1NS(=O)(=O)c1ccc(Cl)s1	-1%	1	3%	6%	1%	8%
Cc1ccc(S(=O)(=O)NNC(=O)c2snnc2C)cc1	-13%	2	1%	25µM*	-5%	0%
